For 58 molecules, Percent Effect results are on record in ChEMBL document CHEMBL3988442, “University of Dundee, Small-Polar-MMV Screening Library” (2021).

The campaign covered roughly 69,000 compounds. About 420 (0.61%) showed an effect of 50% or more. Only a selection was taken, and strong results are over-represented in it overall.

The test deals with T1, Histidine--tRNA ligase (Leishmania infantum) (UniProt A4I591).
T1 sequence (whole entry): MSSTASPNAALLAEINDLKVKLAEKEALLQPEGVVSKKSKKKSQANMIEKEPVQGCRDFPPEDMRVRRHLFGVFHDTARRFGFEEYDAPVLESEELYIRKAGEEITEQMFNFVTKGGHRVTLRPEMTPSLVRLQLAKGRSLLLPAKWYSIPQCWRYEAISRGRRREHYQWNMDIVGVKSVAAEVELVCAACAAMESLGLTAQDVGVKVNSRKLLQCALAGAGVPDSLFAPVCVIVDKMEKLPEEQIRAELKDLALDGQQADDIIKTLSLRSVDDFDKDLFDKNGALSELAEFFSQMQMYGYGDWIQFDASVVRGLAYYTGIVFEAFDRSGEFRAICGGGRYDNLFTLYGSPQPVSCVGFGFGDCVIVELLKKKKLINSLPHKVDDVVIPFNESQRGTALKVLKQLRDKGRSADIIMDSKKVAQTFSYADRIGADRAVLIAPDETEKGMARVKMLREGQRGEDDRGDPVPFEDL
Put plainly: Leishmania infantum Histidine tRNA synthetase (LdHisRS). Details: scale not given: in the data most compounds retested in dose-response had high values. Type of test: functional. As to conditions: 30 µM.
With `NC(=O)CN(Cc1ccc(Br)cc1)C(=O)c1ccccn1`, the Percent Effect stood at 7.29%.
`CC(C)(C)C(=O)N1CC[C@H]2NC(=O)N(c3ccc(F)cc3)C(=O)[C@H]21`: the Percent Effect turned out to be 19.4%.
Turning to `COCc1nc2cc(NCc3ccc(CO)o3)ccc2o1`, the Percent Effect came to 86.6%.
`Cc1nc(-c2cc(Cl)c3c(c2)CC(CN)O3)c[nH]1` (stereo not drawn): the Percent Effect was 40.5%.
Take `CC(C)c1nccn1-c1cccc(C2CCCN(C3CCCC3)C2)n1` (stereo not drawn): the Percent Effect was determined as 22.9%.
Regarding `CC1(C)[C@H]2CC=C(CN3CCCn4nc(CNS(C)(=O)=O)cc4C3)[C@@H]1C2`, the Percent Effect amounted to 10.6%.
Take `CN(Cc1ccc2c(c1)OCO2)C(=O)c1ccc(=O)n(C)c1`: the Percent Effect is 5.33%.
`COc1cc(CNc2cnn(C)c2)cc2c1OCCO2`: the Percent Effect was determined as 53.6%.
In the case of `c1cc(-c2ccc3c(c2)CCC32CCNCC2)ccn1` it was 53.5%; in that of `Cc1ccc(CN2CC[C@@H]3OCCN(Cc4ccncc4)[C@H]3CC2)s1`, 15.1%; in that of `CCC(C)NS(=O)(=O)c1ccc(/C=C\c2onc(C)c2NC(C)=O)cc1` (stereo not drawn), 5.48%.
As for `c1ncc2c(n1)CN(Cc1nc(-c3ccoc3)no1)CC2`, the Percent Effect came out at 34.9%.
In the case of `COc1ncc(-c2c(C#N)c(N)nc3c2CCc2[nH]ccc2-3)cn1` it was 95.7%; in that of `Nc1nc(CC(=O)N2CCCC(CCc3cccc(F)c3)C2)cc(=O)[nH]1` (stereo not drawn), 78.3%.
In the case of `CC(=O)Nc1ccc2nc(CN(C)Cc3noc(C)n3)ccc2c1`, the Percent Effect is 18.4%.
For `Cc1ccc(CN2CCC[C@@H]3CN(C(=O)c4ccco4)C[C@@H]32)o1`, the Percent Effect was 15.5%.
Consider `Cn1ccnc1CN1CCN(c2ncnc3ccsc23)CC1`, for which the Percent Effect is 11%.
Consider `O=C(NCc1cccc(F)c1)Nc1ccn(CCN2CCOCC2)n1`, for which the Percent Effect amounted to 11.2%.
As to `Cc1ccc(-c2nnc(CN3CCOC(Cn4cncn4)C3)o2)cc1` (stereo not drawn), the Percent Effect worked out at 3.39%.
Regarding `Cc1nnc(N2CC[C@H]3O[C@H](C(=O)NCc4ccccn4)CC[C@H]32)s1`, the Percent Effect stood at 20%.
In the case of `CC(=O)N1C[C@@H]2CC[C@H](C1)N(Cc1ccc(Cn3cccn3)cc1)C2` it was 14.2%; in that of `COCCN1CCO[C@H]2CN(Cc3cc[nH]n3)C[C@H]21`, 23.8%; in that of `O=C1N(Cc2ccccn2)C[C@H]2CN(S(=O)(=O)c3ccccc3)CCN12`, 24.3%.
`COc1cccn(CC(=O)N(C)Cc2ccoc2)c1=O`: the Percent Effect was determined as 47.6%.
Turning to `CCN(CC)CCNC(=O)CCc1c(C)nn(-c2ccc(Cl)cc2)c1C`, the Percent Effect was 7.92%.
On to `COCc1nc(CN2CCOC(CNc3cccnn3)C2)cs1` (stereo not drawn), for which the Percent Effect was 35.1%.
As for `CN(C)C(=O)CN1CC[C@H]2CN(C3CCOCC3)C[C@@H]2C1=O`, the Percent Effect was found to be 11.7%.
Consider `NC(=O)C1CCCN(Cc2c(-c3ccco3)[nH]c3ncccc23)C1` (stereo not drawn), for which the Percent Effect is 55.6%.
Consider `COC(=O)CC(C1=Cc2ccccc2OC1)c1oc(C)cc(=O)c1O` (stereo not drawn), for which the Percent Effect was 23.1%.
On to `CC(=O)N1CCN(c2ccccc2CNc2ccc3[nH]ncc3c2)CC1`, for which the Percent Effect worked out at 57.5%.
Take `c1cc2nccc(CC3CCCN(Cc4c[nH]cn4)CC3)c2cn1` (stereo not drawn): the Percent Effect worked out at 24.7%.
With `CCCn1cc(NC(=O)c2ccc(S(=O)(=O)CC)cc2)ccc1=O`, the Percent Effect stood at 114%.
Regarding `Cc1ncsc1CNc1cccc(OCCN2CCCC2)c1`, the Percent Effect amounted to 25.2%.
For the molecule `COCCN1C[C@@H]2CCCO[C@@H]2[C@H](NC(=O)c2cnccn2)C1`, the Percent Effect came out at 11.3%.
Consider `CCOC1CCN(C(=O)NCc2ccc(C(=O)N(C)C(C)C)cc2)CC1`, for which the Percent Effect worked out at 16.7%.
For `Cc1ccc(C)c(OC(C)C(=O)Nc2cccnc2)c1` (stereo not drawn), the Percent Effect stood at 0%.
As to `CC(C)(C)c1cc(NC(=O)CN2CCc3cncnc3C2)on1`, the Percent Effect turned out to be 19.6%.
In the case of `O=C([C@H]1C[C@@H]2CCN(c3cccc(F)c3)C[C@H]2O1)N1CCCCO1`, the Percent Effect was found to be 22.2%.
Then `COCC(=O)N1CC[C@H]2C[C@@H](c3nnc(C4CC4)o3)O[C@@H]2C1`, with 18.9%; and `CN(C)c1cccc(C(=O)N2C[C@H]3CC[C@@H]2CN(C(=O)C2CCC2)C3)c1`, with 18.4%; and `CN(C)CCNC(=O)[C@H]1C[C@@H]2CN(C(=O)NC3CCCC3)C[C@H]1O2`, with 8.62%.
For the molecule `Cc1nccc(-c2cccc(NCC(=O)N3CCc4sccc4C3)c2)n1`, the Percent Effect amounted to 50%.
On to `CC(C)NC(=O)[C@@H]1CCO[C@@H]2CCN(c3ncccn3)C[C@@H]21`, for which the Percent Effect amounted to 11.1%.
Turning to `CN1CCN(C(=O)[C@H]2CC[C@@H]3[C@@H](CCN3Cc3nccs3)O2)CC1`, the Percent Effect is -10.1%.
As for `Cn1cccc1C(=O)N1CC[C@H]2[C@H]1CCN2CC1CCOCC1`, the Percent Effect worked out at 24.6%.
`Cc1ccc(C(=O)N2[C@@H]3CC[C@H]2CN(C)C(=O)C3)c(=O)[nH]1`: the Percent Effect amounted to 15.9%.
In the case of `Cn1ccc(NC(=O)Cc2cccc(F)c2)n1`, the Percent Effect came out at 15.4%.
In the case of `Cc1cnc2n(c1=O)CC(C(=O)Nc1cccc3cccnc13)CS2` (stereo not drawn) it was 67.3%.
For the molecule `Cn1cc(C(=O)N2CC[C@@H]3[C@@H]2CCN3c2ncc(F)cn2)cn1`, the Percent Effect is 14.3%.
Consider `CCCn1nc2c(cc1=O)CN(CCCN1CCCC1=O)CC2`, for which the Percent Effect came to 52.4%.
Then `c1ccc2c(c1)N(CC1CCOC1)CC21CCN(c2cnccn2)CC1` (stereo not drawn), with 39.1%; and `CN(Cc1cncnc1)[C@@H]1CN(C(=O)c2ccco2)[C@@H]2CCCO[C@H]12`, with 17.3%.
In the case of `CCCN1CCC(NC(=O)Nc2ccc(OC)c(OC)c2)CC1` it was 1.33%; in that of `O=C(c1cnccn1)N1C[C@@H]2OCC(=O)N(CC3CCCCC3)[C@@H]2C1`, 25%.
`O=C(c1ccsc1)N1C[C@@H]2CCN(C(=O)c3cccc(F)c3)[C@@H]2C1`: the Percent Effect was 11.7%.
In the case of `CN(C)CCn1c(=O)oc2ccc(NC(=O)CC(C)(C)C)cc21`, the Percent Effect worked out at 37.9%.
As for `CCCn1nc2c(cc1=O)CN(c1ncnc3ccsc13)CC2`, the Percent Effect is 83.8%.
In the case of `COc1cc(C)ccc1OCCN1CC[C@@]2(O)CCNC[C@H]2C1` it was 12.3%.
